In all, about 1,200 compounds went through this assay and about 360 (30%) were called active. No rule for the calls is given here. These entries were drawn from the full list. A call without a number means that no potency is given here. Potency and affinity values are given separately.

The assay is described as follows: bacterial growth inhibition, dose response, counter-screen, BacTiter-Glo luminescence, cherry-picked samples (AID 504843).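 Also: growth measured after 8 h incubation at 30 °C.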 To be noted: BacTiter-Glo ATP luminescence; series mostly up to 15 µM. For orientation: Counterscreens check selectivity or assay interference.
As for `CN(C)S(=O)(=O)c1cccc(NC(=O)C2CCN(S(=O)(=O)c3cccs3)CC2)c1`, the outcome was inactive.
Turning to `Cn1c(SCC(=O)NCc2cccs2)nnc1-c1ccc(S(=O)(=O)N2CCCC2)cc1`, the result was inactive.
Turning to `CCCCCN(C(=O)CCC(=O)OCC(=O)N(C)Cc1ccc(C)cc1)c1c(N)n(CCCC)c(=O)[nH]c1=O`, the molecule was called inactive.
Take `CCCCn1c(N)c(N(CC)C(=O)c2ccc(Cl)c(Cl)c2)c(=O)[nH]c1=O`: the molecule was classed as inactive.
To `CC1(C)CC(NC(=O)c2ccc(-c3ccc([N+](=O)[O-])cc3)o2)CC(C)(C)N1` belongs “inactive”; to `CC(O)(CC(=O)CC(=O)c1ccccc1)c1ccccc1` (centres undefined), “inactive”.
Consider `COc1ccc(C2CC(=O)c3cnc(NC(=O)c4ccccc4)nc3C2)c(OC)c1` (centres undefined), for which the molecule was called inactive.
As for `S=c1[nH]nc(-c2cccnc2)n1C1CCCCC1`, the molecule was classed as inactive.
Then `COCc1cc(=O)[nH]c2cc(NC(=O)C(F)(F)F)c(C)cc12`, with “inactive”.
`CCOc1ccccc1C1C(C(N)=O)=C(C)Nc2nc(-c3ccccc3Cl)nn21` (centres undefined): the result was inactive.
Then `COc1ccc(C2C(C#N)=C(N)Oc3c2sc2nc(C)cc(C)c32)cc1` (centres undefined), with “inactive”.
To `Cc1cc(-n2c(C)cc(C(=O)COc3cccnc3[N+](=O)[O-])c2C)no1` belongs “inactive”; to `Cc1ccc2cccc(OCC(=O)N3CCc4ccccc43)c2n1`, “inactive”.
On to `CC(C)C[C@H]1C(=O)N2CCC[C@H]2[C@]2(O)O[C@](NC(=O)[C@@H]3C=C4c5cccc6[nH]c(Br)c(c56)CC4N(C)C3)(C(C)C)C(=O)N12` (some centres undefined), for which the molecule was called inactive.
On to `CCC(C)OC1OC(CO)C(O)C(O)C1NC(C)=O` (centres undefined), for which the molecule was called inactive.
To `CC(C)OC(=O)c1c(NC(=O)c2ccco2)sc2c1CCCC2` belongs “inactive”; to `COc1ccc(S(=O)(=O)N2CCCOC2CNC(=O)C(=O)NCCCN2CCOCC2)cc1` (centres undefined), “inactive”.
Consider `Cc1ccc(C(=O)N/C(=C\c2ccc(C(C)C)cc2)C(=O)NCCCN2CCOCC2)cc1`, for which the molecule was called inactive.
In the case of `CCOC(=O)c1c(NC(=O)CCC(=O)O)sc2c1CC(C)(C)OC2`, the outcome was inactive.
Regarding `Cc1cc(NC(=O)C2CC2)ccc1NC(=O)c1cccs1`, the result was inactive.
Consider `O=C1OCc2ccc(NC(=O)C3CC3)cc21`, for which the call was inactive.
As to `COc1ccc(-c2nc(C#N)c(NCC3CCCO3)o2)cc1OC` (centres undefined), the molecule was classed as inactive.
As for `CCOC(=O)CSc1cc(CS(C)(=O)=O)nc(-c2ccccn2)n1`, the molecule was called inactive.
As to `CC1CCN(CC[C@H]2CCCN2S(=O)(=O)c2cccc(O)c2)CC1`, the outcome was inactive.
Turning to `Cc1ccc(C(=O)c2cnc3ccccc3c2-c2ccccc2)cc1`, the outcome was inactive.
Regarding `CN(C(=O)c1cc2sccc2n1C)C1CCCCC1`, the molecule was called inactive.
On to `CN(C)CCCNC(=O)C(=O)NCC1CCCO1` (centres undefined), for which the result was inactive.
On to `Cc1nn(Cc2ccccc2)c(C)c1NC(=O)c1noc2c1CCc1ccccc1-2`, for which the result was inactive.
`Cc1ccc(Cn2nc(C)c(NC(=O)c3cc(C)no3)c2C)cc1`: the outcome was inactive.
To `O=C(NCCc1ccccc1)c1n[nH]c2ccccc12` belongs “inactive”; to `O=C(CCCc1ccccc1)Nc1ccc2c(c1)OCCO2`, “inactive”; to `Cc1ccc(-n2c3nc(=O)[nH]c(=O)c-3cc3c(C)nn(-c4ccccc4)c32)c(C)c1`, “inactive”.
For `N#Cc1cn(CC(=O)N2CCCc3ccccc32)c2ccccc12`, the result was inactive.
Take `CC1CCc2nc(N)c(C#N)c(-c3ccncc3)c2C1` (centres undefined): the molecule was classed as inactive.
On to `CC(C)c1cc(C(=O)NCc2ccco2)no1`, for which the molecule was classed as inactive.
For `COc1ccc(-c2ccc(-c3noc(-c4ccccc4OC)n3)c(OC)n2)cc1`, the outcome was inactive.
To `CCN(CC)S(=O)(=O)c1ccc(S(=O)(=O)Nc2ccc3c(c2)oc2ccccc23)cc1` belongs “inactive”; to `C/C(=C\C(=O)OCCCCCCCCC(=O)O)C[C@@H]1OC[C@H](C[C@@H]2O[C@H]2[C@@H](C)[C@H](C)O)[C@@H](O)[C@H]1O`, “inactive”; to `COc1ccc(S(=O)(=O)N(C)C)cc1NC(=O)CSc1nnc(-c2cccnc2)o1`, “inactive”.
Then `CC1=CC(C)(C)N2C(=O)C3(C(C#N)=C(N)OC4=C3C(=O)CCC4)c3c(C)c(C)cc1c32` (centres undefined), with “inactive”.
As to `CC1(C)CC(=O)C=C(NCCN2CCN(C(=O)Nc3ccccc3)CC2)C1`, the call was inactive.
In the case of `COCCCN=C(c1ccco1)n1c(=S)nc(-c2ccco2)n(CCCOC)c1=S`, the result was inactive.
For the molecule `O=C(COc1ccc([N+](=O)[O-])cc1)Nc1cc(S(=O)(=O)N2CCCCC2)ccc1N1CCCCC1`, the outcome was inactive.
On to `CSc1ccccc1NC(=O)CN(C)CC(=O)Nc1ccc(S(=O)(=O)N2CCCC2)cc1`, for which the molecule was called inactive.
Take `Cc1c(C)c2c(C)nn(-c3ccccc3)c2[nH]c1=O`: the outcome was inactive.
For the molecule `CC(C)C(c1nnnn1C1CCCC1)N1CCC(C(N)=O)CC1` (centres undefined), the result was inactive.
In the case of `Cc1ccc(-n2nnnc2-c2cnc3cc4c(cc3c2C)OCO4)cc1`, the call was inactive.
As to `O=C(Cc1ccccc1Cl)c1ccccc1`, the call was inactive.
In the case of `O=C(NCc1ccccn1)C1CC(c2ccccc2O)=NO1` (centres undefined), the molecule was classed as inactive.
Take `COc1cc2cc(CN(CCO)S(=O)(=O)c3ccccc3Cl)c(=O)[nH]c2cc1OC`: the result was inactive.
For `COC(=O)Nc1ccc2c(c1)N(C(=O)CCN1CCOCC1)c1ccccc1S2`, the molecule was classed as inactive.
As for `CC(C)(C)OC(=O)N(CCc1ccccc1)Cc1cccc(OCc2cccc(NC(=O)/C=C/c3ccccc3)c2)c1`, the molecule was classed as inactive.
Take `CCc1ccc(N2CC34C=CC(O3)C(C(=O)OC(C)C)C4C2=O)cc1` (centres undefined): the call was inactive.
In the case of `Cc1nnc(SCc2ccccc2CSc2nnc(C)s2)s1`, the outcome was inactive.
As for `Cc1onc(-c2c(F)cccc2Cl)c1C(=O)Nc1sc2c(c1C#N)CCC(C(C)(C)C)C2` (centres undefined), the molecule was classed as inactive.
Then `Cc1onc(-c2ccccc2)c1C(=O)NCc1ccc(F)cc1`, with “inactive”; and `Cn1c(C(=O)NCc2cccs2)cc2c(=O)n(C)c3ccccc3c21`, with “inactive”.
Take `CCCOc1ccc(/C(O)=C2/C(=O)C(=O)N(CCN(C)C)C2c2ccc(O)c(OC)c2)cc1` (centres undefined): the molecule was classed as inactive.
Then `COC(=O)CSc1ccc(C#N)c(SCC(=O)OC)c1`, with “inactive”; and `CCN(CC)C(=O)C1=C(C)NC(=O)NC1c1c(F)cccc1Cl` (centres undefined), with “inactive”.
For the molecule `CCOC(=O)C1=C(C)NC(=S)NC1c1cc(C)sc1C` (centres undefined), the molecule was called inactive.
To `Nc1ccc2c(c1)-c1ccccc1S(=O)(=O)N2` belongs “inactive”; to `CCCOc1cccc(C(=O)Nc2ccc(Br)cc2F)c1`, “inactive”.
As for `CCOC(=O)c1ccccc1-n1nnnc1C`, the outcome was inactive.
To `O=C(CNc1ccc(Cl)cc1)c1ccc(Br)cc1` belongs “inactive”; to `CCc1ccc(C(=O)Nc2ccc(S(=O)(=O)Nc3nc(C)cc(C)n3)cc2)o1`, “inactive”; to `O=S(=O)(/N=C(/Nc1ccccc1)c1ccccc1)c1cccs1`, “inactive”.
To `COc1ccc(-c2cc(C(=O)Oc3ccc([N+](=O)[O-])cc3)c3ccccc3n2)cc1` belongs “inactive”; to `COC(=O)COc1cc2ccccc2cc1C(=O)Nc1ccccc1`, “inactive”.

These data come from PubChem BioAssay AID504843 (Broad Institute, 2011).
